Drawing on PubChem BioAssay, this text covers z-score and composite z-score for 5 molecules.

Assay [1] in a line: adipocyte viability effects, profiling panel, cell-based, 3T3-L1 adipocytes, calcein-AM fluorescence, 48 h, basal (AID 1163). To be noted: 3T3-L1 adipocytes viability, higher = more signal.
Assay [2] can be described thus: HepG2 cell viability effects, profiling panel, calcein-AM fluorescence, 48 h, basal (AID 1164). To be noted: higher = more signal.
Assay [3] can be described thus: MM1S cell viability effects, profiling panel, calcein-AM fluorescence, 48 h, basal (AID 1165).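 Further: viability of MM1S multiple myeloma cells under basal unstimulated conditions.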 To be noted: higher = more signal.
Assay [4] in a line: basal RPMI8226 viability, no added stimulus, profiling panel, cell-based, calcein-AM fluorescence, 48 h, PK04 Diversity Set (AID 1166).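 Further: cells grown under basal conditions without added stimulus.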 As to conditions: RPMI8226 myeloma viability, higher = more signal.
Assay [5] in a line: basal HepG2 mitochondrial membrane potential changes, profiling panel, cell-based, JC-1 fluorescence, 24 h, 100 nL compound (AID 1167). To be noted: higher = more signal.
Assay [6] can be described thus: basal 3T3-L1 adipocyte mitochondrial potential changes, profiling panel, cell-based, JC-1 fluorescence, 3T3-L1 adipocytes, 24 h, 100 nL compound (AID 1168). As to conditions: JC-1 mitochondrial fluorescence, higher = more signal, called active from +8 up or from −8 down.
Assay [7] in a line: basal RPMI8226 mitochondrial membrane potential changes, profiling panel, cell-based, JC-1 fluorescence, 24 h, 100 nL compound (AID 1169). To be noted: RPMI8226 myeloma, JC-1 mitochondrial potential fluorescence, higher = more signal.
Assay [8] in a line: basal MM1S mitochondrial membrane potential changes, profiling panel, cell-based, JC-1 fluorescence, 24 h, 100 nL compound (AID 1170). As to conditions: higher = more signal.
The nature of assay [9]: A549 lung cancer cell viability effects, profiling panel, resazurin fluorescence, 24 h, PK04 Diversity Set (AID 1171). To be noted: higher = more signal, called active from +8 up or from −8 down. In general terms: Resazurin is reduced to fluorescent resorufin, in cell work by metabolically active cells.
Assay [10] is described as follows: HepG2 liver cancer cell viability effects, profiling panel, resazurin fluorescence, 24 h, PK04 Diversity Set (AID 1172). To be noted: higher = more signal.
Assay [11] is described as follows: basal S. cerevisiae growth modulation, no modifier, primary screen, OD600, strain BY4716, 24 h, basal condition (AID 1173). To be noted: OD600, 24 h, higher = more signal, called active from +8 up or from −8 down.
Assay [12] in a line: MM1S myeloma cell viability, profiling panel, resazurin fluorescence, basal, 24 h, PK04 Diversity Set (AID 1174). To be noted: higher = more signal, called active from +8 up or from −8 down.
Assay [13] has as its target Dihydroorotate dehydrogenase (quinone), mitochondrial (Plasmodium falciparum (isolate 3D7)) (UniProt Q08210). Nature of the assay: PfDHODH enzyme inhibitors, primary screen, biochemical, C-terminal His tag, absorbance 600 nm (AID 1175).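 Further: recombinant parasite enzyme with a five histidine tag at its C terminus.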 To be noted: DCIP absorbance 600 nm, higher = more signal, called active from +8 up or from −8 down.
A short description of assay [14]: S. cerevisiae RM11-1a growth modifiers, primary screen, strain RM11-1a, OD600, basal, 24 h (AID 1177).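 Further: cultures grown under basal conditions with no added stressor.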 As to conditions: OD600, 24 h, higher = more signal, called active from +8 up or from −8 down.
The nature of assay [15]: E. coli acrAB mutant growth effects, primary screen, E. coli filamentation inducers, strain DRC39, OD650, 24 h (AID 1178).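 Further: growth measured as culture turbidity by optical density at 650 nm.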 As to conditions: higher = more signal, called active from +8 up or from −8 down.
Assay [16] in a line: E. coli acrAB mutant growth effects, primary screen, E. coli filamentation inducers, strain DRC39, OD650, 48 h (AID 1179).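 Further: screen aims at cell division blockers that make cells filament.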 As to conditions: E. coli DRC39 delta-acrAB growth, higher = more signal, called active from +8 up or from −8 down.
Assay [17] can be described thus: RPMI8226 myeloma cell viability, profiling panel, resazurin fluorescence, basal, 24 h, PK04 Diversity Set (AID 1180).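 Further: RPMI8826 multiple myeloma cell line at 5000 cells per well.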 As to conditions: higher = more signal.
The target of assay [18] is E3 ubiquitin-protein ligase XIAP (Homo sapiens) (UniProt P98170). As to the kind of experiment: XIAP binders, primary screen, biophysical, small-molecule microarray, fluorescence 635 nm (AID 1181).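 Further: score merges 667 nm emission and signal to noise over triplicate slides.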 As to conditions: small-molecule microarray binding, higher = more signal.
Chain of E3 ubiquitin-protein ligase XIAP (Homo sapiens) (P98170 whole entry, looked up): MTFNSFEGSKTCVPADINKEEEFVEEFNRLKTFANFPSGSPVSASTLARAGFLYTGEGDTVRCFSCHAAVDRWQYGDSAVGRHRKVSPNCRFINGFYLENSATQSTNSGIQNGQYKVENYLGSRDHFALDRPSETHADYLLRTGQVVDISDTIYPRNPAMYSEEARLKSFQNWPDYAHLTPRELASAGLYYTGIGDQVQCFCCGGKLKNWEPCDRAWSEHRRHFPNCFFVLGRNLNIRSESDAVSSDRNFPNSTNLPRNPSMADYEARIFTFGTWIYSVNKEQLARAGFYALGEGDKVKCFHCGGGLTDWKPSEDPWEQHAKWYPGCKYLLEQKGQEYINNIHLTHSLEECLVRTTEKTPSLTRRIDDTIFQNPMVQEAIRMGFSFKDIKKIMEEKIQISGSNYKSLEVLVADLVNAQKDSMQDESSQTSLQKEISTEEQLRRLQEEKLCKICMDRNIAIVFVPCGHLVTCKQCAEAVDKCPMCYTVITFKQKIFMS
The subject of assay [19] is XIP peptide (Xip251-270) binding. As to the kind of experiment: small-molecule binders of XIP peptide, primary screen, biochemical, small-molecule microarray, fluorescence 635/667 nm, 0.1 µg/mL protein (AID 1182). To be noted: fluorescent protein binding, 635 nm, higher = more signal, called active from +8 up or from −8 down.
The subject of a further assay is XIP peptide (Xip251-270). As to the kind of experiment: small-molecule binders of XIP peptide, primary screen, biochemical, small-molecule microarray, fluorescence 635/667 nm, 0.5 µg/mL protein (AID 1183). To be noted: small-molecule microarray binding, fluorescence 635 nm; higher = more signal.

Calls of active or inactive are those of the source.

Chain of Dihydroorotate dehydrogenase (quinone), mitochondrial (Plasmodium falciparum (isolate 3D7)) (Q08210 whole entry, looked up): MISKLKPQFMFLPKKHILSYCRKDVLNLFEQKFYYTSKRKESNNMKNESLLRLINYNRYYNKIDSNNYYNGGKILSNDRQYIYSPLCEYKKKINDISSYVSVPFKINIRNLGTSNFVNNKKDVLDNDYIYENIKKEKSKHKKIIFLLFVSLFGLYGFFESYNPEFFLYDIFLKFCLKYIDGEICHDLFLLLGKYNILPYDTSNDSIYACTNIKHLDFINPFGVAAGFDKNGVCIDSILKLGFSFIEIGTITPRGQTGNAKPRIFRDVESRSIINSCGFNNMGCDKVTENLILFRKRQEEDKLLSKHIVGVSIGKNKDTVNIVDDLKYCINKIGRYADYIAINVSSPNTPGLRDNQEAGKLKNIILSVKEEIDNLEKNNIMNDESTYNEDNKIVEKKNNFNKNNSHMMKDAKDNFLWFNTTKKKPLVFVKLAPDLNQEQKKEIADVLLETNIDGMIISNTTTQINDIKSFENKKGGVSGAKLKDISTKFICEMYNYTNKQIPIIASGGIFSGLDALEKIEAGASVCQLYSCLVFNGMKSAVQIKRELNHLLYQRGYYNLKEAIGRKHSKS

For the molecule `CCCCC(=C=CC[C@H](O)c1cccc(OCCO)c1)CCO`, the z-score in [1] is 1.07; in [2] it was -0.693; in assay [3] it was -1; in assay [4], -0.257; in [5] it was 0.733; in assay [6], 0.439 (inactive). Besides, the z-score was 0.12 in [7]; -0.0531 in assay [8]; 1.7 (inactive) in assay [9]; 0.529 in assay [10]; -1.41 (inactive) in [11]; 1.31 (inactive) in [12]. The z-score in assay [14] was -0.114 (inactive); in [15], 1.3 (inactive); in [16], 0.749 (inactive); in [17] it was 0.837. The composite z-score in [13] was -0.802 (inactive); in assay [18], 0.0458; in assay [19] it was 0.511 (inactive); in the assay on XIP peptide (Xip251-270), -0.97.

Regarding `C=C(COC)C(=O)CC[C@H](OC(=O)c1cccnc1)c1cccc(OCCO)c1`, the z-score in assay [1] is 1.13; in assay [2] it was -1.38; in [3] it was -3.32; in assay [4], -0.941; in assay [5], 0.872; in assay [6], 0.984 (inactive). Besides, the z-score in assay [7] is -0.169; in assay [8] it was -0.615; in assay [9], 0.633 (inactive); in assay [10], 0.282; in assay [11] it was -0.221 (inactive); in assay [12], 0.839 (inactive). For the same molecule, the z-score in assay [14] was 1.61 (inactive); in assay [15], 1.09 (inactive); in [16], 0.757 (inactive); in assay [17] it was -0.581. The composite z-score in [13] was -0.236 (inactive); in assay [18], 0.0792; in assay [19], 0.804 (inactive); with XIP peptide (Xip251-270) it was -0.661.

For the molecule `C=C(C(=O)CC[C@@H](OC(C)=O)c1ccccc1OCCO)C(C)C`, the z-score is -0.161 in assay [1]; -0.9 in assay [2]; -0.951 in assay [3]; 0.0365 in assay [4]; -0.75 in [5]; 0.544 (inactive) in [6]. The z-score in assay [7] is -0.0109; in assay [8], 0.0542; in [9], 0.788 (inactive); in [10], 0.166; in [11] it was -13 (active); in assay [12], 0.932 (inactive). In addition, the z-score in assay [14] was 0.0933 (inactive); in [15], 1.33 (inactive); in assay [16], 0.928 (inactive); in assay [17], 1.57. In addition, the composite z-score is -3.59 (inactive) in [13], -0.0163 in [18], 0.888 (inactive) in [19] and 0.565 in the assay on XIP peptide (Xip251-270).

As for `CN1C=C(C(=O)OCCS(C)(=O)=O)C(C(=O)OCCS(C)(=O)=O)=CC(CCCO)=CC1c1cccs1` (stereo not given), the z-score in assay [1] is 0.778; in assay [2] it was 0.615; in assay [3] it was 0.175; in assay [4], -0.249; in assay [5] it was 1.9; in assay [6], 1.93 (inactive). Besides, the z-score in [7] is 0.0813; in assay [8], 0.885; in assay [9], 0.776 (inactive); in [10] it was 0.666; in assay [11], -3.06 (inactive); in [12] it was 1.07 (inactive). Besides, the z-score was -1.01 (inactive) in assay [14], 1.26 (inactive) in assay [15], 0.676 (inactive) in assay [16] and 0.602 in [17]. Also, the composite z-score in assay [13] is -4.08 (inactive); in [18], 0.0374; in [19], -0.64 (inactive); with XIP peptide (Xip251-270), -0.254.

`CC(C)N1CC=CC23O[C@@H]4/C=C\CCCOC(=O)C4[C@H]2C(=O)N(CCCO)[C@@H]3C1=O` (stereo not given in full): the z-score in assay [1] is 0.834; in assay [2], 0.152; in [3] it was 0.827; in [4], 0.311; in assay [5], 0.795; in assay [6] it was 0.32 (inactive). The z-score in assay [7] was 0.747; in [8], 0.789; in assay [9], 0.817 (inactive); in [10], 0.129; in assay [11], 0.11 (inactive); in assay [12] it was 0.791 (inactive). The z-score in [14] was 1.05 (inactive); in assay [15], 1.36 (inactive); in [16], 1.25 (inactive); in assay [17] it was 1.78. In addition, the composite z-score in assay [13] is -0.506 (inactive); in assay [18], 0.0126; in assay [19], 0.015 (inactive); in the assay with XIP peptide (Xip251-270) it was -0.556.
